PfHsp40 yeast: compounds rescuing yeast from Plasmodium falciparum HSP40 toxicity; AID 504582; growth rescue, % at 12.5 µM; actives 0.68% (n = 340,000); S. cerevisiae expressing PfHsp40, growth rescue, ATP luminescence; in the data active means growth rescue above about 28%, passing the limit was not always enough;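 further: yeast W303a lacking pdr1 and pdr3 grown in galactose medium; growth measured after three days at 30 °C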
PrPC surface inh: inhibitors of human cell surface prion protein PrPC; P04156; TR-FRET read-out; inhibition, % at 13.8 µM; actives 0.43% (n = 370,000); AID 720596; in the data active means inhibition above about 24%; further: 0% = median of the test wells and 100% = reference compound wells
RN4220 kill: S. aureus RN4220 growth inhibition | OD600, 16 h | inhibition, % (test concentration not listed) | actives 0.33% (n = 330,000) | AID 1259311; in the data active means inhibition above about 85%;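 further: plate controls were untreated cells for no effect and reference antibiotic for full effect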
DUSP3 inh: inhibitors of human VHR1 phosphatase (DUSP3); P51452; recombinant VHR phosphatase, pNPP absorbance; inhibition, % at 13.3 µM; actives 0.52% (n = 290,000); in the data active means inhibition above about 50%
Target sequence (P51452 whole entry, looked up): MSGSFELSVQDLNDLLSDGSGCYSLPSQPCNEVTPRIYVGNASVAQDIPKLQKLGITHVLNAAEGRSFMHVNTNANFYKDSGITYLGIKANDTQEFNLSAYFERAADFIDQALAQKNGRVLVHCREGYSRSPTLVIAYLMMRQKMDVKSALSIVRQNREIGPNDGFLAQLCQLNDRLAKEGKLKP
ugtP null kill: kills S. aureus RN4220 lacking UgtP; S. aureus RN4220 ugtP deletion, OD600 growth, 16 h; growth inhibition, % (test concentration not listed); actives 0.54% (n = 330,000); in the data active means growth inhibition above about 68%;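 further: plate controls were untreated wells for no effect and antibiotic for full effect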
Active calls of the source: *. Most compounds without a hit are left out; they make up all but 1.8% or so of the library.

COc1ccc2nc(C)cc(SCC(NC(C)=O)C(=O)OC(C)C)c2c1 (centres undefined) was read as PfHsp40 yeast 0, PrPC surface inh 12, RN4220 kill 4, DUSP3 inh 6 and ugtP null kill 10.
CC(OC(=O)c1cc2sccc2n1C)C(=O)NCC1CCCO1 (centres undefined) was read as PfHsp40 yeast 106*, PrPC surface inh 1, RN4220 kill 5, DUSP3 inh 0 and ugtP null kill 3.
`COc1ccc(NC(=O)Nc2nc3c(s2)CCCC3)cc1` gave PfHsp40 yeast 56*, PrPC surface inh 23, RN4220 kill 5, DUSP3 inh 21 and ugtP null kill -7.
For CCC1(C)Cc2ccccc2-c2nc(NN)[nH]c(=O)c21 (centres undefined) the results were PfHsp40 yeast 0, PrPC surface inh 3, RN4220 kill 7, DUSP3 inh 19 and ugtP null kill 1.
Screening CCCOC(=O)C[N+](C)(C)CCOC1CC2CCC1(C)C2(C)C (centres undefined) returned PfHsp40 yeast 0, PrPC surface inh 7, RN4220 kill -4, DUSP3 inh 5 and ugtP null kill 10.
For COC(=O)c1c(NC(=O)C2CCCCC2C(=O)O)sc2c1CCCCC2 (centres undefined) the results were PfHsp40 yeast 1, PrPC surface inh 1, RN4220 kill 15, DUSP3 inh 26 and ugtP null kill -2.
COC(=O)C1CC2CCC(O)CC2N1Cc1ccc(N2CCN(C)CC2)cc1 (centres undefined) was read as RN4220 kill 7 and ugtP null kill 2.
`Cc1ccc(S(=O)(=O)N(CC(=O)Nc2cccc(C(F)(F)F)c2)C(=O)N2CCN(C)CC2)cc1` gave PfHsp40 yeast 2, PrPC surface inh 0, RN4220 kill 3 and ugtP null kill 4.
O=c1[nH]c(=O)n([C@H]2C[C@H](O)[C@@H](CO)O2)cc1I was read as PfHsp40 yeast 76* and PrPC surface inh -5.
`COC(=O)c1cc(COc2ccc3c4c(c(=O)oc3c2)CCCC4)c(C)o1` gave PfHsp40 yeast -3, PrPC surface inh 7, RN4220 kill 3, DUSP3 inh -10 and ugtP null kill 1.
`CC(N=Cc1cc([N+](=O)[O-])ccc1O)c1ccccc1` (centres undefined) gave PfHsp40 yeast 3, PrPC surface inh -5, RN4220 kill 85*, DUSP3 inh -21 and ugtP null kill 67.
For O=C(NN=C1CCCC1)c1cccc(Br)c1 the results were PfHsp40 yeast 0, PrPC surface inh 10, RN4220 kill -1, DUSP3 inh 54* and ugtP null kill 0.
CC[C@]12C(=O)N(C)CC(C3C(=O)N(C)C(=O)C31)N2C(=O)c1ccc(Cl)c(Cl)c1 (some centres undefined) was read as RN4220 kill 3 and ugtP null kill -11.
Screening O=C(Cc1ccc(Cl)cc1)NCCc1c[nH]c2ccccc12 returned PfHsp40 yeast -1 and PrPC surface inh 4.
`CC1CCCN(S(=O)(=O)c2ccc(S(=O)(=O)N3CCCN(Cc4ccccc4)C3)cc2)C1` (centres undefined) gave PfHsp40 yeast -1, PrPC surface inh 6, RN4220 kill 3, DUSP3 inh 52* and ugtP null kill -1.
Screening CCOC(=O)C1C2COc3ccc(OC)cc3C2N2C(=O)CN(Cc3ccc(OC)cc3)C(=O)[C@@]12C (some centres undefined) returned RN4220 kill 4 and ugtP null kill 4.
Screening CCn1c(=N)n(CC(=O)OC)c2ccccc21 returned PfHsp40 yeast 0, PrPC surface inh 1, RN4220 kill 1, DUSP3 inh 56* and ugtP null kill 3.
`O=C(c1ccc(OC2CCN(CCc3ccccc3)CC2)cc1)N1CCCCC1CCCO` (centres undefined) gave PfHsp40 yeast -1, PrPC surface inh -5, RN4220 kill 3, DUSP3 inh 50* and ugtP null kill -3.
Screening COc1ccc(CC(N)c2csc(Nc3nccc(C(F)(F)F)n3)n2)cc1 (centres undefined) returned PrPC surface inh -7.
`CC(C)CC(=O)/C(=C\c1ccc(Cl)cc1Cl)n1cncn1` gave PfHsp40 yeast 125*, RN4220 kill 22, DUSP3 inh -2 and ugtP null kill 1.
Cc1cc(C)cc(NC(=S)Nc2ccc(Cl)c(Cl)c2)c1 was read as PfHsp40 yeast -1, PrPC surface inh 6, RN4220 kill 100*, DUSP3 inh 23 and ugtP null kill 101*.

From PubChem
